# Compound activity: PubChem, National Center for Advancing Translational Sciences (NCATS)
# ELG1 genotox – qHTS screen for small molecules that induce genotoxicity in human embryonic kidney (HEK293T) cells expressing luciferase-tagged ELG1 | HEK293T ELG1-luciferase reporter, luminescence, 16 h | Potency, µM (series often up to 46 µM), for inactives: top-dose activity change, positive = activation, usual class: activators | 1.3% of 330,000 active | AID 504466, 2011; note: % of control where 0% means no effect; nearly all actives have a fitted effect of over 60% in size
#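 Genotoxic stress is detected as increased luminescence from luciferase-tagged ELG1 in HEK293T cells, measured with ONE-Glo after a 16 hr treatment at 37 °C.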
# FLuc modulator – qHTS profiling assay for firefly luciferase inhibitor/activator using purifed enzyme and Km concentrations of substrates (counterscreen for miR-21 project). Luciferin 4-monooxygenase (Photinus pyralis), P08659. AID 588342, 2011. 6.9% of 360,000 active. Potency, µM (top dose mostly 57.5 µM), without a hit: top-dose activity change, negative = inhibition, most hits filed as inhibitors. purified FLuc, Km substrates, luminescence inhibition;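 note: plate controls were vehicle for no effect and reference inhibitor for full effect; nearly all actives have a fitted effect of over 55% in size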
# Target sequence (P08659 whole entry, looked up): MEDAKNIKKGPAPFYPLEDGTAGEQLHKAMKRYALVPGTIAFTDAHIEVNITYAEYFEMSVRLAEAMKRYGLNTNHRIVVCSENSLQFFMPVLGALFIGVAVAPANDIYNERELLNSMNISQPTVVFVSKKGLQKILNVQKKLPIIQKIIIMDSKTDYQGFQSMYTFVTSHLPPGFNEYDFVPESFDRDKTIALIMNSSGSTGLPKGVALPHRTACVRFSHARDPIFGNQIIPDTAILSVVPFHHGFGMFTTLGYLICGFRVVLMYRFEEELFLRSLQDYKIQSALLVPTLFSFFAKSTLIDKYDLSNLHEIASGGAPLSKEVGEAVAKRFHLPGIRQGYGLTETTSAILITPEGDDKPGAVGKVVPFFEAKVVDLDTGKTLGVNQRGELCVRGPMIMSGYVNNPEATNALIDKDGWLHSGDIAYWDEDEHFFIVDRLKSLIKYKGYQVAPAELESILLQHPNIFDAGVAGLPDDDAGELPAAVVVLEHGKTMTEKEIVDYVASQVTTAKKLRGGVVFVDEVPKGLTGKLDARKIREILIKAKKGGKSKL
#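 Purified P. pyralis luciferase, 10 nM final, with Km-level 10 uM D-luciferin and 10 uM ATP in 50 mM Tris acetate pH 7.5, 10 mM Mg acetate, 0.01% Tween-20, 0.05% BSA; 6-point qHTS titration about 60 µM downward; luminescence read.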
# Rab9 promoter act – qHTS Assay for Rab9 Promoter Activators; Huh7 Rab9 promoter-luciferase reporter, luminescence, 24 h; Potency, µM (series often up to 9.22 µM), for the others: at the top dose activation, negative = inhibition, most hits filed as activators; 2.8% of 320,000 active; AID 485297, 2010; note: % of control where 0% means no effect; nearly all actives have a fitted effect of over 60% in size
#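 Luminescence read-out: Huh7 cells stably expressing Rab9-luciferase, treated 24 h with compound at 37 °C, then lysed with luciferase reagent for 10 min at ambient before reading.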
# SMN2 splice enh – qHTS Assay for Enhancers of SMN2 Splice Variant Expression | HEK293 SMN2-luciferase splicing reporter, luminescence, 30-36 h | Potency, µM (series often up to 46.1 µM), for inactives: at the highest dose activity change, positive = activation, usual class: activators | 2.8% of 210,000 active | AID 1458, 2008; note: % of control where 0% means no effect; nearly all actives have a fitted effect of over 55% in size
#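 HEK293 cells carry an SMN2 […]–luciferase reporter in which exon 7 inclusion puts luciferase in frame. Cells were plated 10-12 h before compound addition, then incubated 30-36 h at 37C. ONE-Glo luminescence was read; sodium butyrate at 4.5 mM final served as control.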
# NPC1 prom act – qHTS Assay for NPC1 Promoter Activators. Huh7 NPC1 promoter luciferase reporter, 24 h. 2.4% of 320,000 active. Potency, µM (doses to about 9.22 µM), for the others: top-dose activation, usual class: activators; note: % of control where 0% means no effect; nearly all actives have a fitted effect of over 60% in size
#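 NPC1 promoter–luciferase Huh7 cells; 24 h compound; luminescence.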
# KinaseGlo FLuc – Counterscreen for Luciferase (Kinase-Glo TM) Inhibition; 0.28% of 200,000 active; Potency, µM (titrated, usually from 38.3 µM), without a hit: top-dose activity change, negative = inhibition, hits mostly inhibitors; AID 1379, 2008; Kinase-Glo luciferase, ATP luminescence, 8 min; Luciferin 4-monooxygenase (Photuris pensylvanica), Q27757; note: % is set by controls: 0 for no effect and ±100 for the full control effect; nearly all actives have a fitted effect of over 60% in size
#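 Recombinant Kinase-Glo luciferase, 10 uM ATP (linear range), luciferin; imidazole pH 7.2 / KCl / MgCl2 / Tween / BSA buffer; 8 min RT; luminescence.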
# * marks the source's active call; other numbers are inactive results; ? = inconclusive; · = no result given; [ ] = remark or other dose. Rows were chosen to be rich in hits. Some 7.4% of all compounds tested hit in one or more screens of this group. Calls come from the whole dose curve; as a rule, active = well fitted curve in the direction sought with a large enough effect; inconclusive = small, poorly fitted or top-dose-only effect, or another doubt; inactive = no such curve, though single readings can be large; an effect the other way counts as inactive or inconclusive. Potency is the fitted concentration of half-maximal effect.
SMILES,ELG1 genotox,FLuc modulator,Rab9 promoter act,SMN2 splice enh,NPC1 prom act,KinaseGlo FLuc
O=C(Nc1cc2nn(-c3ccccc3)nc2cc1Cl)c1ccco1,9.2µM*,?,3.55µM*,11.2µM*,3.98µM*,-1.0%
Cc1ccc(CSc2nnc(SCC(=O)N/N=C/c3ccccc3OCC(=O)O)s2)cc1,-0.4%,1.51µM*,-4.3%,·,-2.2%,·
Cc1ccc(/C=C2/Sc3ccc(C(=O)NCCN4CCOCC4)cc3NC2=O)cc1,3.8%,?,0.9%,·,-2.6%,·
CCC(=O)OCC(=O)c1cc(C)n(-c2ccc(Br)cc2)c1C,-4.3%,4.26µM*,-2.5%,-28.1%,-5.0%,-6.1%
COc1ccc(OCc2cc(C(=O)N3CCCCCC3)no2)c(Cl)c1,?,19µM*,?,·,?,·
CC(=O)c1c(C)nc(-c2ccccc2)nc1N,11.2%,?,12.8%,·,19.2%,-2.0%
O=C(CN1C(=O)CCC1=O)c1ccc(-c2ccccc2)cc1,16.7%,?,?,3.98µM*,24.5%,-6.1%
COc1ccc2[nH]c3nc(SC(C)C)nnc3c2c1,7.6%,0.338µM*,0.794µM*,?,0.708µM*,-13.1%
CC(C)=CC(=O)OCc1cc([N+](=O)[O-])cc2c1OCOC2,?,23.9µM*,?,?,10.2%,-1.6%
CCC(=O)Nc1ccc(-c2nnc3c4ccccc4c(C)nn23)cc1,·,0.3%,·,8.0%,·,·
CCCCCCOC(=O)C1(O)CC2OC1(C)n1c3ccccc3c3c4c(c5c6ccccc6n2c5c31)C(=O)NC4 (stereo not drawn),·,·,·,-50.4%,·,1.4%[39.9 µM]
Cc1cc(C)n(C(=O)CNC(=O)Cc2ccccc2)n1,8.7%,-2.4%,2.7%,7.3%,-0.3%,3.9%
Cc1nn(CC(=O)NCCCN2CC(C)CC(C)C2)c(=O)c2cccn12 (stereo not drawn),1.6%,1.7%,-0.8%,·,-1.9%,·
O=[N+]([O-])c1ccc(-c2cn3c(n2)CCC3)cc1,15.0%,23.9µM*,?,·,?,·
COc1ccc(OCc2cc(C(=O)N(C)C(C)c3ccon3)no2)c(Cl)c1 (stereo not drawn),?,13.5µM*,2.51µM*,·,?,·
Cc1ccc(NC(=O)CSc2nc3ccc(NC(=O)c4ccco4)cc3s2)cc1,·,-2.9%,·,·,·,·
Cc1ccccc1CCNC(=O)c1cc2ccccn2n1,·,10.7µM*,·,·,·,·
Cc1ccc(S(=O)(=O)c2nc(-c3ccccc3F)oc2N2CC(C)OC(C)C2)cc1 (stereo not drawn),-4.7%,6.3%,7.9%,·,-1.1%,·
COc1cc(Cl)ccc1OCc1cc(C(=O)N(C)C2CCOC2)no1 (stereo not drawn),?,?,27.4%,·,?,·
CCN1CCN(Cc2ccc(NC(=O)c3ccc(C)c(NC(=O)C(=O)c4c[nH]c5ccccc45)c3)cc2C(F)(F)F)CC1,-13.8%,?,-4.9%,·,-1.3%,·
Cn1cccc1-c1nc2ccc(NC(=O)c3ccccc3)cc2[nH]1,?,15.1µM*,27.9%,27.9%,16.2%,-0.3%
Clc1nnc(N/N=C/c2ccccc2)c2ccccc12,7.08µM*,2.69µM*,?,17.8µM*,20.9%,-20.2%
COc1ccccc1/C=C/c1nc(C#N)c(N2CCN(C)CC2)o1,·,2.9%,·,5.2%,·,·
N#Cc1ccccc1COC(=O)CCC(=O)c1cccs1,4.0%,12µM*,3.0%,·,0.5%,·
COc1ccc(N/N=C/c2c(C(=O)O)ccc3ccccc23)cc1,5.9%,9.53µM*,-38.1%,·,-38.4%,·
O=C(CCCN1C(=O)S/C(=C/C=C/c2ccccc2)C1=O)Nc1ccc(C(=O)O)cc1,7.4%,-0.1%,-3.8%,·,0.6%,·
Cc1cc(Nc2ccccc2)n(-c2ccccc2)n1,13.2%,1.1%,-1.3%,2.5%,-6.1%,-4.7%
O=C(Nc1ccc2nc(C3CC3)n(Cc3ccc(F)cc3)c(=O)c2c1)c1ccco1,-8.2%,-1.1%,3.5%,?,23.4%,-7.0%
